Experimental data published in PubChem BioAssay (Tox21).
Inconclusive results are not listed. The source made the active and inactive calls. Unless noted, calls follow the shape of the full dose curve. Peptide text beside a SMILES is read from it.

Assays:
[1] = Nuclear factor erythroid 2-related factor 2/antioxidant responsive element (Nrf2/ARE) small molecule agonists: luciferase reporter gene qHTS assay in human keratinocytes (AID 1919969); also: nearly all actives have a fitted effect of over 35% in size; also: potency is read from the fitted curve at half-maximal effect
[2] = biological target: Gonadotropin-releasing hormone receptor (Homo sapiens) (UniProt P30968); test: Human gonadotropin-releasing hormone receptor (GnRHR) small molecule agonists, calcium flux assay in GnRHR-HEK293 cells (AID 1920063); also: nearly all actives have a fitted effect of over 35% in size
Sequence of Gonadotropin-releasing hormone receptor (Homo sapiens) (P30968 whole entry, looked up): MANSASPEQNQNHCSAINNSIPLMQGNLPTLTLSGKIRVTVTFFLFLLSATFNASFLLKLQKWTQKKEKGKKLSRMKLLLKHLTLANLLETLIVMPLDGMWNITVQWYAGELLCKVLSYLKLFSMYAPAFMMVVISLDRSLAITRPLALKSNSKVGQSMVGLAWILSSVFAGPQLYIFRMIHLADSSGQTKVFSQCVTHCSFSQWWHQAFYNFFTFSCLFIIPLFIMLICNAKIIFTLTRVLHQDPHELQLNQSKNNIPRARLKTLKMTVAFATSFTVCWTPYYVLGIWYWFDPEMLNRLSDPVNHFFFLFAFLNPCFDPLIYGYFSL
Summary of the method: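 Calcium flux, agonist mode, human GnRHR stably integrated in HEK293; dye 1 h at 37 C before compound; Ex/Em=480/540 kinetic read, 3 min; 15 concentrations, triplicate.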

[3] = biological target: KiSS-1 receptor (Homo sapiens) (UniProt Q969F8); test: Human kisspeptin (KISS1R) small molecule agonists, calcium flux assay in KISS1R-HEK293 cells (AID 1920064; active = well fitted activation curve with a large enough effect in the repeat runs)
Sequence of KiSS-1 receptor (Homo sapiens) (Q969F8 whole entry, looked up): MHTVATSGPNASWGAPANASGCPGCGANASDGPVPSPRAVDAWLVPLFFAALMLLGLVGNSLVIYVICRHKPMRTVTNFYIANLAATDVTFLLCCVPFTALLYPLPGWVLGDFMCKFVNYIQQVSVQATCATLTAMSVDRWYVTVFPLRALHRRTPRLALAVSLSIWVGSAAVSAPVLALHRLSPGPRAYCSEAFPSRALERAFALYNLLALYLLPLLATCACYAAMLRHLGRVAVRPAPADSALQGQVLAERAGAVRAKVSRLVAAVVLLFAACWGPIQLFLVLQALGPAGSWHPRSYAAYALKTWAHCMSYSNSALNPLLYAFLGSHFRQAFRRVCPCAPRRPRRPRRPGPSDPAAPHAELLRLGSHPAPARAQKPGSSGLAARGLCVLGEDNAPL
Summary of the method: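 Triplicate 15-concentration series were applied to dye-loaded human KISS1R HEK293 cells, and agonist-evoked calcium fluorescence was captured for 3 min.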

[4] = G protein-coupled receptor (GPCR) small molecule agonists, calcium flux assay: HEK293 wild type cell line counter screen (AID 1920065)
Summary of the method: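 Non-specific calcium responders were flagged by adding DMSO-dissolved compounds to dye-loaded cells and reading 480/540 nm fluorescence each second for 3 min; ATP served as positive control.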

[5] = p53 small molecule agonists, cell-based qHTS assay with human liver microsomes (AID 1963577)
Summary of the method: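 Cells carrying a p53-responsive bla reporter were rested 5 h (37 C, 5% CO2) before compound transfer. Human liver microsomes plus NADPH, 0.5 mg/mL final apiece, supplied metabolism during the 16 h 37 C exposure.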

[6] = p53 small molecule agonists, cell-based qHTS assay with rat liver microsomes (AID 1963578)
Summary of the method: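 Fluorescence from a beta-lactamase reporter under a p53 response element was measured after cells had been incubated 16 h at 37 C with test compound and rat liver microsomes plus NADPH (0.5 mg/mL final each).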

[7] = p53 small molecule agonists, cell-based qHTS assay with human liver microsomes: qHTS cell viability counter screen (AID 1963579); also: nearly all actives have a fitted effect of over 45% in size
Summary of the method: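 Seed p53RE-bla cells at 4,000 per well; incubate 5 h at 37 C; add compound, human liver microsomes and NADPH; incubate 16 h at 37 C; add CellTiter-Glo; after 30 min at room temperature, read luminescence.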

[8] = p53 small molecule agonists, cell-based qHTS assay with rat liver microsomes: qHTS cell viability counter screen (AID 1963580); also: nearly all actives have a fitted effect of over 45% in size
Summary of the method: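 Luminescent ATP readout (CellTiter-Glo, 30 min at room temperature) reports viability of p53RE-bla HCT-116 cells after 16 h at 37 C with test compounds under metabolic activation by rat liver microsomes and NADPH at 0.5 mg/mL final each.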

[9] = p53 small molecule agonists, cell-based qHTS assay: qHTS cell viability counter screen (AID 1963581); also: nearly all actives have a fitted effect of over 45% in size
Summary of the method: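 Multiplexed with the reporter read, a CellTiter-Glo step (30 min, room temperature) gauges ATP-based viability of HCT-116 p53RE-bla cells after 16 h compound incubation at 37 C.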

[10] = p53 small molecule agonists, cell-based qHTS assay (AID 1963582; active = well fitted activation curve with a large enough effect in the signal ratio in the repeat runs, not every such curve was filed as active; the % refers to the signal ratio)
Summary of the method: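 Beta-lactamase reporter cells (p53RE-bla) treated with compounds for 16 h at 37 C; FRET substrate, 2 h, room temperature; fluorescence intensity.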

[11] = biological target: 5-hydroxytryptamine receptor 2A (Homo sapiens) (UniProt P28223); test: 5-hydroxytryptamine receptor 2A (HTR2A) small molecule antagonists, cell-based qHTS assay (AID 1963586); also: nearly all actives have a fitted effect of over 45% in size
Sequence of 5-hydroxytryptamine receptor 2A (Homo sapiens) (P28223 whole entry, looked up): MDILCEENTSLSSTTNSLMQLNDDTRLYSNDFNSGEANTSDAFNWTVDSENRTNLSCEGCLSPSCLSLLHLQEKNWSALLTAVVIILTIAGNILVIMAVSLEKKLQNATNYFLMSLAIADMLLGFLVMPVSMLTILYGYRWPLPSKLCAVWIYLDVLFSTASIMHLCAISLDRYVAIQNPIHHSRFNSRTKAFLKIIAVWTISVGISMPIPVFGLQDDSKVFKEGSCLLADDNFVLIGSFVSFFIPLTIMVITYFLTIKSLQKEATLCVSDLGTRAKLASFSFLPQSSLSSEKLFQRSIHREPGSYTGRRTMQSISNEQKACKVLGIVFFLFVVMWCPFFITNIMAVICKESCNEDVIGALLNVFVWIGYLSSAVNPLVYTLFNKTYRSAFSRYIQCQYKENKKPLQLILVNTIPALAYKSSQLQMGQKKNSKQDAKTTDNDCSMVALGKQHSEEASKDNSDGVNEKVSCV
Summary of the method: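 CHO cells stably expressing human HTR2A were plated for 18 h at 37 C, then loaded with calcium dye for 1 h. Compounds were preincubated 5 min at room temperature before DOI (4 nM solution) was added. Kinetic fluorescence was read for 3 min.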

[12] = biological target: 5-hydroxytryptamine receptor 2A (Homo sapiens) (UniProt P28223); test: 5-hydroxytryptamine receptor 2A (HTR2A) small molecule agonists, cell-based qHTS assay (AID 1963587); also: nearly all actives have a fitted effect of over 30% in size
Summary of the method: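 HTR2A-CHO cells, plated 18 h at 37 C/5% CO2, dye-loaded 1 h at 37 C; compounds in DMSO added by pin tool (agonist mode). Intracellular calcium flux read as kinetic fluorescence on FDSS over 2 min at 1 s intervals.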

[13] = biological target: Muscarinic acetylcholine receptor M1 (Homo sapiens) (UniProt P11229); test: Cholinergic receptor muscarinic 1 (CHRM1) small molecule antagonists, cell-based qHTS assay (AID 1963588); also: nearly all actives have a fitted effect of over 40% in size
Sequence of Muscarinic acetylcholine receptor M1 (Homo sapiens) (P11229 whole entry, looked up): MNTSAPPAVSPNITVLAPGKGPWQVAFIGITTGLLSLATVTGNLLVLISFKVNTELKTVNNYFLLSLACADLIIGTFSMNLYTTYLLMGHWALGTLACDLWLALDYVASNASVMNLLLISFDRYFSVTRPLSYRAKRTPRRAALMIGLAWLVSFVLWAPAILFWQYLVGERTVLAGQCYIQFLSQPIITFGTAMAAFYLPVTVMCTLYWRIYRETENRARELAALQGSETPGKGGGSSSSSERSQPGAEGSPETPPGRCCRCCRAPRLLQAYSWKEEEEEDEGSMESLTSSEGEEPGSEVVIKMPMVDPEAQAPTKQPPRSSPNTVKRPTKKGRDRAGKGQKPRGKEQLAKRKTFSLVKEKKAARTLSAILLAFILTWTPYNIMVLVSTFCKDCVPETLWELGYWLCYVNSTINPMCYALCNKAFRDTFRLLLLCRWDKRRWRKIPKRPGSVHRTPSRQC
Summary of the method: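 Compounds were tested at 15 concentrations in three independent runs. Dye-loaded CHRM1-CHO cells were exposed 5 min at room temperature before stimulation by acetylcholine added at 50nM. Intracellular calcium was read kinetically on FDSS for 3 min.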

[14] = cAMP Responsive Elements (CRE) small molecule agonists, cell-based qHTS assay (AID 1963590)
Summary of the method: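 Quantitative HTS for CRE agonists: HEK 293T CRE-bla cells, overnight plating, 3 h compound incubation at 37 C/5% CO2, then 2 h room-temperature LiveBLAzer B/G FRET substrate loading.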

[15] = biological target: Beta-2 adrenergic receptor (Homo sapiens) (UniProt P07550); test: Adrenergic beta2 receptor (ADRB2) small molecule antagonists, cell-based qHTS assay (AID 1963592); also: series mostly up to about 92 µM; nearly all actives have a fitted effect of over 50% in size
Sequence of Beta-2 adrenergic receptor (Homo sapiens) (P07550 whole entry, looked up): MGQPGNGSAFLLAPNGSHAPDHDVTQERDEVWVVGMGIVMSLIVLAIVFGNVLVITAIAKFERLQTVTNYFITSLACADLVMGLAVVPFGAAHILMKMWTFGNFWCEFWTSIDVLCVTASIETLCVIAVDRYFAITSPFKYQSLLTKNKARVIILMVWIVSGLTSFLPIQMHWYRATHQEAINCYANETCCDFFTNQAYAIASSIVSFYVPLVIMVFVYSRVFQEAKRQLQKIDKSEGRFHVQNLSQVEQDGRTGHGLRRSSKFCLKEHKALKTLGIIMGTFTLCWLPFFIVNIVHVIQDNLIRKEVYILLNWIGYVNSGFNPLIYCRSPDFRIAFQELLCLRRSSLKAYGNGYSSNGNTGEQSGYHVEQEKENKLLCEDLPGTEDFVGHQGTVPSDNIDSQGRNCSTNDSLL
Summary of the method: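 Assay format: CHO-ADRB2 cells, 18-20hr seeding at 37C/5% CO2, then compound plus 1nM isoproterenol agonist mix for 0.5hr RT. Homogeneous time-resolved fluorescence cAMP detection after 1hr, expressed as 665/615 nm ratio.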

[16] = biological target: Beta-2 adrenergic receptor (Homo sapiens) (UniProt P07550); test: Adrenergic beta2 receptor (ADRB2) small molecule agonists, cell-based qHTS assay (AID 1963593);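 also: CHO cells stably overexpressing human ADRB2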
Summary of the method: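 CHO cells stably over-expressing ADRB2 were plated overnight at 37C, then dosed with compounds plus a stimulation mix containing 100uM IBMX and 25uM Ro-20-1724 for 0.5hr at room temperature. cAMP was measured by HTRF competition, 1hr.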

[17] = biological target: D(2) dopamine receptor (Homo sapiens) (UniProt P14416); test: Dopamine D2 receptor (DRD2) small molecule agonists, cell-based qHTS assay (AID 1963594); also: nearly all actives have a fitted effect of over 35% in size
Sequence of D(2) dopamine receptor (Homo sapiens) (P14416 whole entry, looked up): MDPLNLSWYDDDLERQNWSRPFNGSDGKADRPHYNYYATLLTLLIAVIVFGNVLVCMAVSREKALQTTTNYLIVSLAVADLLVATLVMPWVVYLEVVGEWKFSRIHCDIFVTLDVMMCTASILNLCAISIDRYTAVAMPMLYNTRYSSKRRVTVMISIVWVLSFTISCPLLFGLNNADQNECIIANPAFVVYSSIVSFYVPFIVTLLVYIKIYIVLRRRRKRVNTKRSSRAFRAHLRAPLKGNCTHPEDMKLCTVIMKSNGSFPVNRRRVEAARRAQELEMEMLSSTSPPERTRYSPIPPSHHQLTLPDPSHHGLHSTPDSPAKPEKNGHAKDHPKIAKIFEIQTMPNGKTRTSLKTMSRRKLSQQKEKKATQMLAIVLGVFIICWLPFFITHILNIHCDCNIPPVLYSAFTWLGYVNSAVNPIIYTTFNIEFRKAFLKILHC
Summary of the method: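 HEK293 cells stably expressing DRD2 were cultured 24 h at 37 C, then given Ro20-1724 (0.1 mM final) and compounds for 10 min at room temperature. NKH477 (200nM) was then added for 30 min. cAMP was read by HTRF.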

[18] = biological target: D(2) dopamine receptor (Homo sapiens) (UniProt P14416); test: Dopamine D2 receptor (DRD2) small molecule antagonists, cell-based qHTS assay (AID 1963595; active = well fitted inhibition curve with a large enough effect in the signal ratio in the repeat runs, with a control signal flat; the % refers to the signal ratio)
Summary of the method: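 In this cell-based antagonist screen, compounds act for 10 min at room temperature before a 30 min challenge with 12 nM quinpirole and 200 nM NKH477. cAMP is quantified by HTRF competition in DRD2-HEK293 cells containing 0.1 mM Ro20-1724.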

[19] = cAMP Responsive Elements (CRE) small molecule antagonists, cell-based qHTS assay (AID 1963591; active = well fitted inhibition curve with a large enough effect in the signal ratio in the repeat runs, not every such curve was filed as active; the % refers to the signal ratio)
Summary of the method: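 Fluorescence intensity from cleaved LiveBLAzer B/G substrate (2 h, room temperature) quantified CRE-bla activity in HEK 293T cells exposed 3 h to compound with 0.25 uM final NKH477.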

[20] = biological target: Muscarinic acetylcholine receptor M1 (Homo sapiens) (UniProt P11229); test: Cholinergic receptor muscarinic 1 (CHRM1) small molecule agonists, cell-based qHTS assay (AID 1963589); also: nearly all actives have a fitted effect of over 35% in size
Summary of the method: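 qHTS, 15-point titration, 3 independent runs: compounds pin-transferred onto dye-loaded CHRM1-CHO cells (human M1), calcium fluorescence followed every second to detect agonism.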
% is scaled to controls: 0 for no effect and ±100 for the full control effect.

CC(C)=CCOC(=O)c1ccccc1
inactive: Potency [1] | Potency [2] | outcome [3] | outcome [4] | Potency [5] | Potency [6] | Potency [7] | Potency [8] | Potency [9] | Potency [10] | Potency [11] | Potency [12] | Potency [13] | Potency [14] | Potency [15] | Potency [16] | Potency [17] | Potency [18]

Nc1ccc(S(=O)(=O)Nc2ccnn2-c2ccccc2)cc1
inactive: activity, positive = activation [1] 4.54% [at 19 µM] | activity change [2] -0.562% [at 11.8 µM, hits give high values] | activation [3] 15% [at 15.8 µM] | activation [4] 0.406% [at 11.8 µM] | activation [5] 4.03% [at 13.5 µM] | activation [6] 0.115% [at 13.6 µM] | activity change, negative = cytotoxicity [7] 1.97% [at 13.5 µM] | activity change, negative = cytotoxicity [8] -1.12% [at 13.5 µM] | activity change, negative = cytotoxicity [9] -3.47% [at 13.5 µM] | activation [10] 1.07% [at 13.5 µM] | activation [14] -0.057% [at 19 µM] | activity change, negative = inhibition [19] 0.401% [at 18.9 µM] | activity change, negative = inhibition [15] 0.77% [at 19 µM] | Potency [16] | activation [17] -21.6% [at 19 µM] | activity change, negative = inhibition [18] 1.2% [at 18.9 µM]

CCCCCOC(=O)CCC
inactive: Potency [1] | Potency [2] | outcome [3] | outcome [4] | Potency [5] | Potency [6] | Potency [7] | Potency [8] | Potency [9] | Potency [10] | Potency [11] | Potency [12] | Potency [13] | Potency [20] | Potency [19] | Potency [15] | Potency [17] | Potency [18]

OC1(c2ccccc2)CCNCC1
inactive: Potency [1] | Potency [2] | outcome [3] | outcome [4] | Potency [5] | Potency [6] | Potency [7] | Potency [8] | Potency [9] | Potency [10] | Potency [11] | Potency [12] | Potency [13] | Potency [20] | Potency [14] | Potency [15] | Potency [16] | Potency [18]

CC(=O)N[C@@H](CO)C(=O)N[C@@H](CC(=O)O)C(=O)N[C@@H](CCCCN)C(=O)N1CCC[C@H]1C(=O)O (Ac-SDKP-OH)
inactive: Potency [1] | Potency [2] | outcome [3] | outcome [4] | Potency [5] | Potency [6] | Potency [7] | Potency [8] | Potency [9] | Potency [10] | Potency [14] | Potency [19] | Potency [15] | Potency [16] | Potency [17]

C=CCCCC
inactive: Potency [1] | Potency [2] | outcome [3] | outcome [4] | Potency [5] | Potency [6] | Potency [7] | Potency [8] | Potency [9] | Potency [10] | Potency [11] | Potency [12] | Potency [13] | Potency [20] | Potency [14] | Potency [19] | Potency [15] | Potency [17] | Potency [18]

FC(F)OC(Cl)C(F)(F)F (configuration not stated)
inactive: Potency [1] | Potency [2] | outcome [3] | outcome [4] | Potency [5] | Potency [6] | Potency [7] | Potency [8] | Potency [9] | Potency [10] | Potency [11] | Potency [12] | Potency [13] | Potency [20] | Potency [14] | Potency [19] | Potency [15] | Potency [17] | Potency [18]

Cc1nc2ccc(Cl)cc2[nH]1
inactive: Potency [1] | Potency [2] | outcome [3] | outcome [4] | Potency [5] | Potency [6] | Potency [7] | Potency [8] | Potency [9] | Potency [10] | Potency [11] | Potency [12] | Potency [13] | Potency [20] | Potency [14] | Potency [15] | Potency [17] | Potency [18]

O=CC(=O)c1ccccc1
active: Potency [1] 68.7 µM
inactive: Potency [2] | outcome [3] | outcome [4] | Potency [5] | Potency [6] | Potency [7] | Potency [8] | Potency [9] | Potency [10] | Potency [11] | Potency [12] | Potency [13] | Potency [20] | Potency [14] | Potency [15] | Potency [17] | Potency [18]

N[C@H]1C(O)O[C@H](CO)[C@H](O)[C@@H]1O (some centres not stated)
inactive: Potency [1] | Potency [2] | outcome [3] | outcome [4] | Potency [5] | Potency [6] | Potency [8] | Potency [9] | Potency [12] | Potency [13] | Potency [20] | Potency [14] | Potency [15] | Potency [17] | Potency [18]

CC(C)(C)NCCNC(C)(C)C
inactive: Potency [1] | Potency [2] | outcome [3] | outcome [4] | Potency [5] | Potency [6] | Potency [8] | Potency [9] | Potency [10] | Potency [12] | Potency [20] | Potency [14] | Potency [19] | Potency [15] | Potency [17] | Potency [18]

C[N+]1(C)[C@@H]2CC(OC(=O)[C@H](CO)c3ccccc3)C[C@H]1[C@@H]1O[C@@H]12 (some centres not stated)
inactive: Potency [1] | Potency [2] | outcome [3] | outcome [4] | Potency [5] | Potency [6] | Potency [7] | Potency [8] | Potency [9] | Potency [10] | Potency [14] | Potency [19] | Potency [15] | Potency [17] | Potency [18]

Cc1cccc(N(C)C(=S)Oc2ccc3c(c2)CCC3)c1
inactive: Potency [1] | Potency [2] | outcome [3] | outcome [4] | Potency [5] | Potency [6] | Potency [7] | Potency [8] | Potency [9] | Potency [12] | Potency [20] | Potency [14] | Potency [19] | Potency [15] | Potency [17]

CCCCCCCCCCCBr
inactive: Potency [1] | Potency [2] | outcome [3] | outcome [4] | Potency [5] | Potency [6] | Potency [7] | Potency [8] | Potency [11] | Potency [12] | Potency [13] | Potency [20] | Potency [14] | Potency [19] | Potency [15] | Potency [17] | Potency [18]
